{"source": "PubChem BioAssay AID1259415", "about": "(National Center for Advancing Translational Sciences (NCATS), 2018)", "note": "About 18,000 (4.4%) of roughly 410,000 compounds were called active. Not shown: some 7% with an inconclusive outcome. The sample holds actives, similar compounds and a random draw of the others, so the mix is not that of the screen. Rule as the data show it: active = activity change below about -60%; inconclusive = no clear call, values can overlap the other calls; inactive = above about -39%.", "data": [{"experiment": "qHTS Assay for inhibitors of the human cytomegalovirus (HCMV); also: % is scaled to controls: 0 for no effect and ±100 for the full control effect", "conditions": "HFF cells, HCMV-luciferase reporter, 72 h; at 57.5 µM; hits give low values", "how_it_was_run": "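Two-dose cell screen: HFF monolayers treated with compounds and infected with luciferase-expressing HCMV at 1 PFU/cell, 72 h at 37C, then lysed for luciferase measurement.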", "values": [{"compound": "CCOc1ccc(Cl)cc1-c1cc(C(=O)NCc2cccs2)[nH]n1", "activity change, negative = inhibition": "8.26% (inactive)"}, {"compound": "COc1cc2[nH]c(=S)n(Cc3ccc(C)o3)c(=O)c2cc1OC", "activity change, negative = inhibition": "-9.57% (inactive)"}, {"compound": "Cc1cc(C)c2oc(C(=O)Nc3c(C(=O)Nc4ccccc4)oc4ccccc34)cc(=O)c2c1", "activity change, negative = inhibition": "8.41% (inactive)"}, {"compound": "O=C(NCCCNC(=O)NC1CCCCC1)NC1CCCCC1", "activity change, negative = inhibition": "-14.1% (inactive)"}, {"compound": "CN(C)CCNC(=O)Cc1ccc([N+](=O)[O-])cc1", "activity change, negative = inhibition": "-3.93% (inactive)"}, {"compound": "O=C(NCc1ccccc1)C1CCN(S(=O)(=O)c2ccc3[nH]c(=O)ccc3c2)CC1", "activity change, negative = inhibition": "23% (inactive)"}, {"compound": "COC(=O)[C@]12C[C@H](CC(=O)NCCC(C)C)C(=O)N(CCc3ccc(OC)c(OC)c3)C1=C[C@H](C(C)(C)C)O[C@@H]2C", "activity change, negative = inhibition": "13.1% (inactive)"}, {"compound": "COC(=O)c1cc(S(=O)(=O)N2CCN(c3cc(Cl)ccc3C)CC2)c[nH]1", "activity change, negative = inhibition": "-37% (inactive)"}, {"compound": "Cc1cccc(CN2CCN(C3CN(Cc4cn(Cc5cc(C)cc(C)c5)nn4)S(=O)(=O)C3)CC2)c1", "note": "(stereo not given)", "activity change, negative = inhibition": "-101% (active)"}, {"compound": "C=C(C)CSc1nnc(-c2ccc(C)cc2)n1N", "activity change, negative = inhibition": "-8.53% (inactive)"}, {"compound": "O=C(CNCc1ccc(Cl)cc1)Nc1cccc(C(=O)O)c1", "activity change, negative = inhibition": "-4.42% (inactive)"}, {"compound": "CC1CC(C)CN(C(=O)CSc2nnc(CSc3ncccn3)n2C)C1", "note": "(stereo not given)", "activity change, negative = inhibition": "-15.8% (inactive)"}, {"compound": "COc1ccc(NS(=O)(=O)c2cc3c4c(c2)CC(=O)N4CCC3)cc1Cl", "activity change, negative = inhibition": "-18.7% (inactive)"}, {"compound": "CCOc1ccc(N2C(=O)CC(N(CCc3ccc(OC)c(OC)c3)C(=S)Nc3ccccc3)C2=O)cc1", "note": "(stereo not given)", "activity change, negative = inhibition": "-67.5% (active)"}, {"compound": "COc1cccc(CNCCc2c[nH]c3ccccc23)c1OCc1ccccc1F", "activity change, negative = inhibition": "-99.3% (active)"}, {"compound": "CC(C)NC(=O)N1CC(=O)N2[C@H](CO)[C@@H](c3ccc(Br)cc3)[C@H]2C1", "activity change, negative = inhibition": "1.46% (inactive)"}, {"compound": "O=C(NNC1=NCCC1)c1cccc(S(=O)(=O)N2CCCCC2)c1", "activity change, negative = inhibition": "-11.4% (inactive)"}, {"compound": "CCN(CC)CCn1c(=S)[nH]c2ncccc2c1=O", "activity change, negative = inhibition": "-27.4% (inactive)"}, {"compound": "CC1CCCC(NC(=O)COC(=O)[C@@H]2CC(O)CN2S(=O)(=O)c2ccc3c(c2)OCCO3)C1C", "note": "(stereo not given in full)", "activity change, negative = inhibition": "10.5% (inactive)"}, {"compound": "O=C(c1cnn(-c2ccc(F)cc2)c1-n1cccc1)N1CCN(c2ccc(F)cc2)CC1", "activity change, negative = inhibition": "-8.43% (inactive)"}, {"compound": "Cc1ccc(OCC(=O)c2cc(C)n(Cc3ccco3)c2C)c([N+](=O)[O-])n1", "activity change, negative = inhibition": "-78.9% (active)"}, {"compound": "COC(=O)C(O)(c1ccc(NC(=O)c2ccco2)c(OC)c1)C(F)(F)F", "note": "(stereo not given)", "activity change, negative = inhibition": "14.6% (inactive)"}, {"compound": "CCCNC(=O)c1ccc(N2CCC3(CC2)CC(c2ccc(Cl)cc2)=NO3)c([N+](=O)[O-])c1", "activity change, negative = inhibition": "-72.5% (active)"}, {"compound": "Cc1no[n+]([O-])c1COc1ccccc1/C=C1\\NC(=S)NC1=O", "activity change, negative = inhibition": "-83.4% (active)"}, {"compound": "CCN(CC)c1ccc(NC(=O)CN2CCN(CC(=O)Nc3ccc(Cl)cc3)CC2)cc1", "activity change, negative = inhibition": "18% (inactive)"}]}]}
